Measurements reported in PubChem BioAssay (NCATS).
“And” between values parts separate entries of the source, which are not always exact repeats. Equal values may be shown once. Inconclusive results are not listed. A number with no mark means an inactive call. Calls come from the whole dose curve.

What follows are molecules tested against Bile acid receptor (Homo sapiens) (UniProt Q96RI1) (assay: qHTS assay for small molecule agonists of farnesoid X receptor signaling (AID 588527;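 note: series mostly up to about 77 µM; 0% = vehicle basal and 100% = reference agonist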)). Details: HEK293T FXR-UAS-bla, beta-lactamase ratio, 16 h; activation: active compounds read high.
Sequence of Bile acid receptor (Homo sapiens) (Q96RI1 whole entry, looked up): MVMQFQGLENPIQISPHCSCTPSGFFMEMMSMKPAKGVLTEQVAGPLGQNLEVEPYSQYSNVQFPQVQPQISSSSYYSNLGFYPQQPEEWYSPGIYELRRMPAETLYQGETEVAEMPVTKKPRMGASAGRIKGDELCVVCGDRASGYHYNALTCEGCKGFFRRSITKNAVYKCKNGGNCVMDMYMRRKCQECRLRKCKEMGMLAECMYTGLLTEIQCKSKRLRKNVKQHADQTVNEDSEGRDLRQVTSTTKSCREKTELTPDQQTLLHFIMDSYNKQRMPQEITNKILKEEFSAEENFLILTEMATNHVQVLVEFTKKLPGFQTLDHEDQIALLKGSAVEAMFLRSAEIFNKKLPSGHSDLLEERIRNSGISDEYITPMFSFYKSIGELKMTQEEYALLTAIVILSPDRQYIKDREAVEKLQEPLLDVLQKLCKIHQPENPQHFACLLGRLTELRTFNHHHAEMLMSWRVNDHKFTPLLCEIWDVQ
Excerpt: NIH Chemical Genomics Center [NCGC] U.S. Environmental Protection Agency [EPA] National Institutes of Environmental Health Sciences [NIEHS] National Toxicology Program [NTP] NCGC Assay Overview The farnesoid-X-receptor (FXR), a nuclear hormone receptor is highly expressed in liver, intestine, kidney and adrenal cortex. Natural ligands of FXR are the bile acids (Cholic acid, Chenodeoxy cholic acid etc). It is an important regulator of diverse metabolic pathways, including the bile acid homeostasis, lipid and glucose metabolisms. FXR regulates the expression of target genes by binding either as a monomer or as a heterodimer with RXR (retinoid X receptor). As FXR regulates a large number of target genes involved in bile acid, lipoprotein and glucose metabolisms, it is a potential pharmacological target for bile acid and lipid disorders. Thus screening environmental chemicals on FXR signaling can be used for the studies focused on metabolic syndrome, hepatic and intestinal toxicity etc.
NCGC Assay Protocol Summary Using a beta-lactamase reporter-gene under control of Farnesoid X receptor (FXR) response element, a cell-based assay [GeneBLAzer FXR-UAS-bla assay developed by Invitrogen] was used to measure FXR ligands signaling. GeneBLAzer FXR-UAS-bla HEK293T cells were used with assay medium containing 10% dialyzed FBS. The assay was performed in clear bottom black Greiner 1536-well plates. Chenodeoxycholic acid and Guggulsterone were used in the screen as agonist and antagonist positive controls respectively. Library compounds were measured for their ability to stimulate the reporter gene activity. Compounds were screened in a titration series in 1536-well format. […] Data was normalized relative to Chenodeoxycholic acid control (100 uM, 100%), and DMSO only wells (basal, 0%). Concentration-response titration points for each compound were fitted to the Hill equation yielding concentrations of half-maximal stimulation (EC50) and maximal response (efficacy) values. qHTS protocol for FXR beta-lactamase assay in agonist mode [Step] [Parameter] [Value] [Description] 1. Reagent; 6 uL; 5000 cells/well 2. Incubation; 37 C for 5-7 hrs 3. Compounds; 23 nL; 0.59 nM to 92 uM 4. Controls (Chenodeoxycholic acid); 23 nL, - One column with dose response, start 200 uM, 1:2 dilutions in duplicates - Final concentrations of 100 uM and 60 uM in two columns 5. Incubation; 37 C for 16 hrs 6. Detection reagent; 1 uL of CCF4-dye 7. Incubation; RT for 2 hrs 8. Detection; Fluorescence; Envision plate reader
Molecule `O=P(O)(O)O` has an activation of 0.993%.
Molecule `CCOP(=O)(OCC)SCSP(=S)(OCC)OCC` has an activation of 10.4%.
`Cc1ccccc1Br` showed an activation of -2.02%.
In the case of `C=C(C)C1CC=C(C)C(OC(C)=O)C1` (stereo not given), the activation is reported as -0.422%.
`CCOP(=S)(OCC)SCC(=O)NC(C)C` was tested, and the activation was 0.181%.
For `CCC(C)n1c(=O)[nH]c(C)c(Br)c1=O` (stereo not given), the activation was 2.99%.
In the case of `CC(C)OCC1CO1` (stereo not given), the activation is reported as -0.0386%.
Work on `CCCCCCCCCC(=O)OC` yielded an activation of -0.517%.
`C/C=C/C/C=C\CCCCCCCCOC(C)=O` showed an activation of -4.9%.
With `CCCCN(CC)C(=O)SCCC` the activation was 3.83%.
For `CC(C)N(C(=O)COc1nnc(C(F)(F)F)s1)c1ccc(F)cc1`, the activation was 0.828%.
Molecule `Nc1ccccc1O` has an activation of -1.93%.
`CC1(C)C(C(=O)OC(C#N)c2cccc(Oc3ccccc3)c2)C1(C)C` (stereo not given) was tested, and the activation was 5.5%.
`C=CC(C)(O)CC/C=C(\C)CCC=C(C)C` (stereo not given) gave an activation of 0.971%.
For `CC(=O)OC(C)C`, the activation was -1.76%.
For `O=C1c2ccccc2C(=O)N1SC(Cl)(Cl)Cl`, the activation was 6.44%.
In the case of `CC1(C)CC(N=C=O)CC(C)(CN=C=O)C1` (stereo not given), the activation is reported as -0.574% and 2.35%.
Work on `CCCCCCCCCCCC(=O)OC` yielded an activation of 11.1%.
Molecule `CCCOCC(=Nc1ccc(Cl)cc1C(F)(F)F)n1ccnc1` has an activation of -0.0346%.
`CCCCC(O)(Cn1cncn1)c1ccc(Cl)cc1Cl` (stereo not given) showed an activation of -2.88%.
`Cc1ccccc1OCC1CO1` (stereo not given) gave an activation of -1.27%.
With `O=P(OCC(Br)CBr)(OCC(Br)CBr)OCC(Br)CBr` (stereo not given) the activation was 0.554%.
`CSc1nnc(C(C)(C)C)c(=O)n1N` gave an activation of -6.5%.
For `Cc1ccc([N+](=O)[O-])cc1N`, the activation was -0.807% and -1.04%.
`COC(=O)N(OC)c1ccccc1COc1ccn(-c2ccc(Cl)cc2)n1` was tested, and the activation was 11.5%.
In the case of `c1ccc2cc3ccccc3cc2c1`, the activation is reported as -1.8%.
For `CC1=CC(=O)NS(=O)(=O)O1`, the activation was 1.83% and 0.839%.
`CC(c1ccc(O)cc1)(c1ccc(O)cc1)c1ccc(O)cc1` showed an activation of 12.5%.
In the case of `NC(=O)Nc1nc2ccccc2[nH]1`, the activation is reported as -1.18%.
For `CNC(=O)Oc1cccc(N=CN(C)C)c1`, the activation was -2.76%.
`N#CCNC(=O)c1cnccc1C(F)(F)F` showed an activation of -0.0822%.
`Oc1cccc(Nc2ccccc2)c1` showed an activation of 0.64%.
With `CCOP(=O)(OCC)Oc1ccc2c(C)c(Cl)c(=O)oc2c1` the activation was 2.16%.
`CCN(Cc1cccc(S(=O)(=O)O)c1)c1ccc(C(=C2C=CC(=[N+](CC)Cc3cccc(S(=O)(=O)O)c3)C=C2)c2ccccc2S(=O)(=O)[O-])cc1` gave an activation of -1.6%.
With `Clc1ccc([C@]2(Cn3cncn3)C[C@H](Br)CO2)c(Cl)c1` the activation was 0.21% and -0.946%.
`COc1ccc(/C(=C/C(=O)N2CCOCC2)c2ccc(Cl)cc2)cc1OC` was tested, and the activation was -0.563%.
With `CCNc1nc(NC(C)(C)C)nc(SC)n1` the activation was 4.27%.
In the case of `COCc1cnc(C2=NC(C)(C(C)C)C(=O)N2)c(C(=O)O)c1` (stereo not given), the activation is reported as -0.497%.
`CC1(C)[C@@H]([C@@H](Br)C(Br)(Br)Br)[C@H]1C(=O)O[C@H](C#N)c1cccc(Oc2ccccc2)c1` gave an activation of 6.35%.
With `O=C(O)CC(C(=O)O)C(CC(=O)O)C(=O)O` (stereo not given) the activation was -1.38% and -0.082%.
